# Reference: PubChem BioAssay
# For part of these data: Measured potencies and affinities stand elsewhere. Activity calls are given as the source filed them.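 How the source made its calls, unless noted: active means primary screen activator hit with a dose response curve and TRPC4 channel activation at any tested dose; inactive means no activation, no dose response, or not a primary hit.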
# Experiments:
# [1] = tested on: TRPC4 beta (transient receptor potential cation channel C4), mouse; assay: TRPC4 cation channel opening, retest – cell-based, Fluo4 calcium, HEK293 TRPC4beta/mu-opioid, duplicates, 10 µM, confirmation (AID 2426;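 active means fluorescence ratio normalized to control raised more than 50% in primary screen plus both repeat runs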); settings: Fluo4 calcium fluorescence, at 10 µM; hits give high values
# [2] = tested on: transient receptor potential cation channel C4 beta (TRPC4), mouse; assay: TRPC4 cation channel opening, second retest – cell-based, second round, Fluo4, HEK293 TRPC4beta/mu-opioid, 1 µM, confirmation (AID 2461;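 active means primary screen active and over 50% activation in each of two duplicate runs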); settings: Fluo4 calcium fluorescence, at 1 µM; hits give high values
# [3] = tested on: TRPC4 (transient receptor potential cation channel C4 beta), mouse; assay: potentiation of DAMGO EC20 TRPC4 response – cell-based, second round, Fluo-4, HEK293 TRPC4beta/mu-opioid, 1 µM, confirmation (AID 2554;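 active means primary screen hit whose fluorescence ratio, in both repeats, exceeds the weak agonist control mean by 3 SD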); settings: DAMGO EC20, Fluo-4 calcium flux, at 1 µM; hits give high values
# [4] = tested on: TRPC4 beta (transient receptor potential cation channel C4), mouse; assay: potentiation of DAMGO EC20 TRPC4 response – cell-based, Fluo-4, HEK293 TRPC4beta/mu-opioid, confirmation (AID 2555;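 active means primary screen hit whose calcium fluorescence ratio, in both repeats, exceeds the weak agonist control mean by 3 SD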); settings: DAMGO EC20, Fluo-4 calcium flux, at 10 µM; hits give high values
# [5] = target: Short transient receptor potential channel 4 (Mus musculus) (UniProt Q9QUQ5); assay: blockers of DAMGO-evoked TRPC4 calcium flux – cell-based, Fluo4, HEK293 TRPC4beta/mu-opioid, confirmation (AID 2636;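 active means calcium signal cut by more than 3 SD below the full-agonist control yet still positive, in both repeats and the earlier primary screen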); settings: at 10 µM; hits give high values
# Chain of Short transient receptor potential channel 4 (Mus musculus) (Q9QUQ5 whole entry, looked up): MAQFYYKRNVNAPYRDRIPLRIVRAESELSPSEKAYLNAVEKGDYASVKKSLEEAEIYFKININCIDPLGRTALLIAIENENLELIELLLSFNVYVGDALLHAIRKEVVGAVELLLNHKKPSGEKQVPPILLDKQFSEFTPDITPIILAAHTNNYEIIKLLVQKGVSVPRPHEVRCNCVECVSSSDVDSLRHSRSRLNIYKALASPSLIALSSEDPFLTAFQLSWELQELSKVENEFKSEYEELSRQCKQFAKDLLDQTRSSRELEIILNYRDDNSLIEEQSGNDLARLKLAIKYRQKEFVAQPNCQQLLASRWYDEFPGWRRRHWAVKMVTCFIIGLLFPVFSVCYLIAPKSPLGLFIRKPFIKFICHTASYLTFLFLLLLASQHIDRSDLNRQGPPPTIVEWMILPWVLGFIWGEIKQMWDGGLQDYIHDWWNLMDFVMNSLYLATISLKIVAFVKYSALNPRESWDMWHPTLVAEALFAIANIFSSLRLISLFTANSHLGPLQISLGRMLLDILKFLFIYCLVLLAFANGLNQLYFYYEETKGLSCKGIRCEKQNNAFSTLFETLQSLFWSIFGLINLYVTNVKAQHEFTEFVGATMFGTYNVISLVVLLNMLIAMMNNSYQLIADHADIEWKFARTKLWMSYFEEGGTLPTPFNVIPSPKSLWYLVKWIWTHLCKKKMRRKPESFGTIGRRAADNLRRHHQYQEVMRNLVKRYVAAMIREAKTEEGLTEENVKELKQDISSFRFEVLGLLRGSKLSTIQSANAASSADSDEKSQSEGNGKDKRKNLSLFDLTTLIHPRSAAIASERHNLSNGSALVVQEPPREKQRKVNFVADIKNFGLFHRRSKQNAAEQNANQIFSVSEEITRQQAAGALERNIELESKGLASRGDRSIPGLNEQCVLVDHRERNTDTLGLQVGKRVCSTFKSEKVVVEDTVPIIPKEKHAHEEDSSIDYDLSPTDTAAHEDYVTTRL
# [6] = target: Short transient receptor potential channel 4 (Mus musculus) (UniProt Q9QUQ5); assay: blockers of DAMGO-evoked TRPC4 calcium flux – cell-based, second round, Fluo4, HEK293 TRPC4beta/mu-opioid, 1 µM, confirmation (AID 2637;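 active means calcium signal ratio cut to more than 3 SD under the fully stimulated control mean yet still positive, in both repeats and the primary screen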;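 on inhibition: percent of integrated ratio relative to wells lacking test compound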); settings: at 1 µM; hits give high values
# [7] = target: Short transient receptor potential channel 4 (Mus musculus) (UniProt Q9QUQ5); assay: calcium entry via TRPC4 opening agents – cell-based, HEK293 TRPC4/mu-opioid, Fluo-4 calcium, dose response (AID 434937)
# [8] = target: Short transient receptor potential channel 4 (Mus musculus) (UniProt Q9QUQ5); assay: potentiation of DAMGO-evoked TRPC4 calcium signal – cell-based, HEK293 TRPC4/mu-opioid, Fluo-4 calcium, EC20 DAMGO, dose response (AID 434941;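 active means earlier screen potentiator hit that boosts the TRPC4 ion channel at some dose, with a dose response; inactive means no potentiation, no dose response, or not a prior hit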;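 further: calcium entry triggered by an EC20 dose of DAMGO at the co-expressed mu-opioid receptor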)
# [9] = target: Short transient receptor potential channel 4 (Mus musculus) (UniProt Q9QUQ5); assay: block of DAMGO-driven TRPC4 calcium entry – cell-based, HEK293 TRPC4/mu-opioid, Fluo-4 calcium, dose response (AID 434942;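 active means primary screen inhibitor hit that blocks the TRPC4 channel at some tested dose, yielding a dose curve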)
# [10] = target: Short transient receptor potential channel 6 (Mus musculus) (UniProt Q61143); assay: TRPC6 blockade by TRPC4 inhibitor hits – cell-based, HEK293, membrane potential dye, duplicate, selectivity assay for TRPC4 inhibitor project, confirmation (AID 434948;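 active means active in primary screen and both duplicates, each dropping signal beyond three positive-control SD with fluorescence still positive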); settings: HEK293 TRPC6, membrane potential dye fluorescence, at 10 µM, stimulated with maximal-effect acetylcholine; hits give high values
# Chain of Short transient receptor potential channel 6 (Mus musculus) (Q61143 whole entry, looked up): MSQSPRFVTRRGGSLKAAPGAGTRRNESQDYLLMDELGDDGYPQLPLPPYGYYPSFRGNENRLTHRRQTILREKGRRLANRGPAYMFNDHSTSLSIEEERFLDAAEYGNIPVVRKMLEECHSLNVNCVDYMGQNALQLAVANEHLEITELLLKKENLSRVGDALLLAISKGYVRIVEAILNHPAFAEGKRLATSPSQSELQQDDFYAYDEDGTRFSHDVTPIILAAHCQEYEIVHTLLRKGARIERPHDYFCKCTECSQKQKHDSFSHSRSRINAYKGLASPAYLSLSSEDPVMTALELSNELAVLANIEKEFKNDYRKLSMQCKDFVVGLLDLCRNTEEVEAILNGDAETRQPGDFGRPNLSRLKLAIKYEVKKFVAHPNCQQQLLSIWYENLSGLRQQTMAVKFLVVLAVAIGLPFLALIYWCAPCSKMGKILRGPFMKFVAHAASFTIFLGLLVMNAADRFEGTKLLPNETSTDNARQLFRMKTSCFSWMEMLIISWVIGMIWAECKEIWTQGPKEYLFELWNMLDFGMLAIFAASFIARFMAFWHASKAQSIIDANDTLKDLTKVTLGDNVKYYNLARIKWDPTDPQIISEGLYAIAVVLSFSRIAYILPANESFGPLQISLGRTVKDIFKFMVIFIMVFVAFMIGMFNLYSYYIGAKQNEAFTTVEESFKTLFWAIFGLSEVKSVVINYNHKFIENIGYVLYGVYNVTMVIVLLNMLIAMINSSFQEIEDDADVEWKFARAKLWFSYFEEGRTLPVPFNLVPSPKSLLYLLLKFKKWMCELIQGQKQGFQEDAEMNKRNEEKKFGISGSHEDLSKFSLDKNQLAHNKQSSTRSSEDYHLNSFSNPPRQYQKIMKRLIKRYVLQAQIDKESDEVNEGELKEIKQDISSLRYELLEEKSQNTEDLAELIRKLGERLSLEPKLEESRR
# [11] = target: Short transient receptor potential channel 6 (Mus musculus) (UniProt Q61143); assay: TRPC6 opening by TRPC4 activator hits – cell-based, HEK293, membrane potential dye, duplicate, selectivity assay for TRPC4 activator project, confirmation (AID 434950;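 active means membrane potential signal rise above negative control mean plus 3 SD in both duplicates, also active in the earlier TRPC4 screen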); settings: HEK293 TRPC6, membrane potential fluorescence, at 10 µM; activation: hits give high values; outcome: activation
# [12] = target: Short transient receptor potential channel 6 (Mus musculus) (UniProt Q61143); assay: positive modulators of mouse TRPC6 channel – HEK293 cells, membrane potential dye, duplicate, selectivity assay for TRPC4 potentiator project, confirmation (AID 434952;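 active means compound raising the membrane signal above positive-control mean plus 3 SD in both repeats, and a primary screen hit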); settings: HEK293 TRPC6, membrane potential dye fluorescence, at 10 µM, maximal acetylcholine added after compound; hits give high values
# [13] = target: Short transient receptor potential channel 4 (Mus musculus) (UniProt Q9QUQ5); assay: calcium flux activators in TRPC4/5HT1a cells, counter-screen for TRPC4 activator project, cell-based, second counter screen, HEK293 TRPC4/5HT1a, Fluo-4 (AID 434977;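 active means calcium signal rise above buffer-control mean plus 5 SD in both duplicates, and also a hit in the primary screen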); settings: Fluo-4 calcium flux, at 10 µM; hits give high values
# [14] = serotonin-gated TRPC4 signal block – cell-based, second counter screen, HEK293 TRPC4/5HT1a, Fluo-4, counter-screen for TRPC4 inhibitor project, confirmation (AID 434978;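 active means primary screen active whose calcium signal fell more than 3 SD beyond the full-serotonin control mean in both duplicate plates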;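 on outcome: serotonin given first at submaximal then at maximal dose after compound preincubation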); settings: Fluo-4 calcium flux, at 10 µM, serotonin added to trigger calcium flux; hits give high values
# [15] = tested on: TRPC4 (mouse), co-expressed with 5HT1a in HEK293; assay: enhancement of serotonin-evoked TRPC4 response – cell-based, second counter screen, HEK293 TRPC4/5HT1a, Fluo-4, counter-screen for TRPC4 potentiator project, confirmation (AID 434979;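 active means signal rise over 3 SD above mean of control wells given weak agonist, in both repeats and first screen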); settings: Fluo-4 calcium flux, at 10 µM, serotonin added at its EC20 dose; hits give high values
# [16] = nonspecific calcium rise without TRPC4 – cell-based, HEK293 mu-opioid receptor line, counter-screen for TRPC4 activator project, confirmation (AID 449723;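 active means hit in primary screen, with calcium signal over 5 SD above buffer well mean in both duplicates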;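 further: counter screen cells carry the mu-opioid receptor alone and lack TRPC4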); settings: HEK293 mu-opioid cells, Fluo-4 calcium fluorescence, at 10 µM; hits give high values
# [17] = nonspecific potentiation of DAMGO calcium response – cell-based, HEK293 mu-opioid receptor line, counter-screen for TRPC4 allosteric potentiator project, confirmation (AID 449724;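 active means calcium signal rise more than 3 SD above the low-dose agonist control mean, in both duplicate plates and the primary screen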); settings: HEK293 mu-opioid receptor cells, Fluo-4 calcium flux, at 10 µM, compound added before EC20 DAMGO stimulus; hits give high values
smiles,measurement,setting,value
c1coc(CN=C2NC(=NCc3ccco3)c3ccccc32)c1,outcome,[1],inactive
same,outcome,[2],inactive
same,outcome,[3],inactive
same,outcome,[4],inactive
same,inhibition,[5],98% (active)
same,inhibition,[6],49% (active)
same,outcome,[7],inactive
same,outcome,[8],inactive
same,outcome,[9],inactive
same,inhibition,[10],47.5% (active)
same,outcome,[11],inactive
same,outcome,[12],inactive
same,outcome,[13],inactive
same,inhibition,[14],35.3% (active)
same,outcome,[15],inactive
same,outcome,[16],inactive
same,outcome,[17],inactive
Cc1c(C(=O)NCCc2ccccc2)oc2ccccc12,outcome,[1],inactive
same,outcome,[2],inactive
same,outcome,[3],inactive
same,potentiation,[4],61% (active)
same,outcome,[5],inactive
same,outcome,[6],inactive
same,outcome,[7],inactive
same,outcome,[8],inactive
same,outcome,[9],inactive
same,outcome,[10],inactive
same,outcome,[11],inactive
same,outcome,[12],inactive
same,outcome,[13],inactive
same,outcome,[14],inactive
same,potentiation,[15],45.7% (active)
same,outcome,[16],inactive
same,outcome,[17],inactive
CCc1ccc(Nc2n[n+](-c3ccccc3)c(/C=C/c3ccccc3)s2)cc1,outcome,[1],inactive
same,outcome,[2],inactive
same,outcome,[3],inactive
same,potentiation,[4],14% (active)
same,outcome,[5],inactive
same,outcome,[6],inactive
same,outcome,[7],inactive
same,outcome,[8],inactive
same,outcome,[9],inactive
same,outcome,[10],inactive
same,outcome,[11],inactive
same,outcome,[12],inactive
same,outcome,[13],inactive
same,outcome,[14],inactive
same,potentiation,[15],14.8% (active)
same,outcome,[16],inactive
same,outcome,[17],inactive
Cc1cc2cc(CN(Cc3cccs3)C(=S)NCc3ccco3)c(=O)[nH]c2cc1C,outcome,[1],inactive
same,outcome,[2],inactive
same,outcome,[3],inactive
same,outcome,[4],inactive
same,outcome,[5],inactive
same,outcome,[6],inactive
same,outcome,[7],inactive
same,outcome,[8],inactive
same,outcome,[9],inactive
same,outcome,[10],inactive
same,outcome,[11],inactive
same,outcome,[12],inactive
same,outcome,[13],inactive
same,outcome,[14],inactive
same,outcome,[15],inactive
same,outcome,[16],inactive
same,outcome,[17],inactive
CC1CC(C)CN(CCCNC(=O)C2CCCN(c3ncnc4c3nc3n4CCCCC3)C2)C1 (stereo not given),outcome,[1],inactive
same,outcome,[2],inactive
same,potentiation,[3],18% (active)
same,outcome,[4],inactive
same,outcome,[5],inactive
same,outcome,[6],inactive
same,outcome,[7],inactive
same,outcome,[8],inactive
same,outcome,[9],inactive
same,outcome,[10],inactive
same,outcome,[11],inactive
same,outcome,[12],inactive
same,outcome,[13],inactive
same,outcome,[14],inactive
same,potentiation,[15],17.1% (active)
same,outcome,[16],inactive
same,outcome,[17],inactive
CC(C)OC(=O)C1CC=CCC1C(=O)Nc1ccc(Cl)cc1 (stereo not given),outcome,[1],inactive
same,outcome,[2],inactive
same,outcome,[3],inactive
same,outcome,[4],inactive
same,outcome,[5],inactive
same,outcome,[6],inactive
same,outcome,[7],inactive
same,outcome,[8],inactive
same,outcome,[9],inactive
same,outcome,[10],inactive
same,outcome,[11],inactive
same,outcome,[12],inactive
same,outcome,[13],inactive
same,outcome,[14],inactive
same,outcome,[15],inactive
same,outcome,[16],inactive
same,outcome,[17],inactive
Cc1oc2c(c1C(=O)c1ccccc1)C(=O)C(=O)c1ccccc1-2,outcome,[1],inactive
same,outcome,[2],inactive
same,outcome,[3],inactive
same,outcome,[4],inactive
same,inhibition,[5],68% (active)
same,outcome,[6],inactive
same,outcome,[7],inactive
same,outcome,[8],inactive
same,outcome,[9],inactive
same,outcome,[10],inactive
same,outcome,[11],inactive
same,outcome,[12],inactive
same,outcome,[13],inactive
same,inhibition,[14],30.8% (active)
same,outcome,[15],inactive
same,outcome,[16],inactive
same,outcome,[17],inactive
COc1ccc(OC)c(Nc2c3c(nc4ccccc24)CCC3)c1,outcome,[1],inactive
same,outcome,[2],inactive
same,outcome,[3],inactive
same,outcome,[4],inactive
same,inhibition,[5],67% (active)
same,outcome,[6],inactive
same,outcome,[7],inactive
same,outcome,[8],inactive
same,outcome,[9],inactive
same,outcome,[10],inactive
same,outcome,[11],inactive
same,outcome,[12],inactive
same,outcome,[13],inactive
same,inhibition,[14],30.5% (active)
same,outcome,[15],inactive
same,outcome,[16],inactive
same,outcome,[17],inactive
CC1CCN(CCc2nc3cc(NS(=O)(=O)c4ccc(F)cc4)ccc3n2C)CC1,outcome,[1],inactive
same,outcome,[2],inactive
same,outcome,[3],inactive
same,outcome,[4],inactive
same,outcome,[5],inactive
same,outcome,[6],inactive
same,outcome,[7],inactive
same,outcome,[8],inactive
same,outcome,[9],inactive
same,outcome,[10],inactive
same,outcome,[11],inactive
same,outcome,[12],inactive
same,outcome,[13],inactive
same,outcome,[14],inactive
same,potentiation,[15],7.72% (active)
same,outcome,[16],inactive
same,outcome,[17],inactive
NC(=O)C(c1cccc(Cl)c1)c1ncc(C(F)(F)F)cc1Cl (stereo not given),outcome,[1],inactive
same,outcome,[2],inactive
same,outcome,[3],inactive
same,outcome,[4],inactive
same,outcome,[5],inactive
same,outcome,[6],inactive
same,outcome,[7],inactive
same,outcome,[8],inactive
same,outcome,[9],inactive
same,outcome,[10],inactive
same,outcome,[11],inactive
same,outcome,[12],inactive
same,outcome,[13],inactive
same,outcome,[14],inactive
same,potentiation,[15],7.72% (active)
same,outcome,[16],inactive
same,outcome,[17],inactive
Cc1ccc(NC(=O)c2cccs2)cc1,outcome,[1],inactive
same,outcome,[2],inactive
same,outcome,[3],inactive
same,outcome,[4],inactive
same,outcome,[5],inactive
same,outcome,[6],inactive
same,outcome,[7],inactive
same,outcome,[8],inactive
same,outcome,[9],inactive
same,outcome,[10],inactive
same,outcome,[11],inactive
same,outcome,[12],inactive
same,outcome,[13],inactive
same,outcome,[14],inactive
same,outcome,[15],inactive
same,outcome,[16],inactive
same,outcome,[17],inactive
Cn1ncc(C#N)c1/N=C/N(Cc1ccccc1)Cc1ccccc1,outcome,[1],inactive
same,outcome,[2],inactive
same,outcome,[3],inactive
same,outcome,[4],inactive
same,outcome,[5],inactive
same,outcome,[6],inactive
same,outcome,[7],inactive
same,outcome,[8],inactive
same,outcome,[9],inactive
same,outcome,[10],inactive
same,outcome,[11],inactive
same,outcome,[12],inactive
same,outcome,[13],inactive
same,outcome,[14],inactive
same,outcome,[15],inactive
same,outcome,[16],inactive
same,outcome,[17],inactive
Cc1cccc(NC(=O)c2cc([N+](=O)[O-])ccc2N2CCN(C)CC2)c1,outcome,[1],inactive
same,outcome,[2],inactive
same,outcome,[3],inactive
same,outcome,[4],inactive
same,outcome,[5],inactive
same,outcome,[6],inactive
same,outcome,[7],inactive
same,outcome,[8],inactive
same,outcome,[9],inactive
same,outcome,[10],inactive
same,outcome,[11],inactive
same,outcome,[12],inactive
same,outcome,[13],inactive
same,outcome,[14],inactive
same,potentiation,[15],18.8% (active)
same,outcome,[16],inactive
same,outcome,[17],inactive
COc1ccc(C2C(O)C(c3c[nH]c4ccccc34)=NN2C(=O)CCl)cc1 (stereo not given),outcome,[1],inactive
same,outcome,[2],inactive
same,outcome,[3],inactive
same,potentiation,[4],36% (active)
same,outcome,[5],inactive
same,outcome,[6],inactive
same,outcome,[7],inactive
same,outcome,[8],inactive
same,outcome,[9],inactive
same,outcome,[10],inactive
same,outcome,[11],inactive
same,outcome,[12],inactive
same,outcome,[13],inactive
same,outcome,[14],inactive
same,potentiation,[15],28.9% (active)
same,outcome,[16],inactive
same,outcome,[17],inactive
Cc1ccc(Nc2nc3ccccc3[nH]2)nc1,outcome,[1],inactive
same,outcome,[2],inactive
same,outcome,[3],inactive
same,outcome,[4],inactive
same,outcome,[5],inactive
same,outcome,[6],inactive
same,outcome,[7],inactive
same,outcome,[8],inactive
same,outcome,[9],inactive
same,outcome,[10],inactive
same,outcome,[11],inactive
same,outcome,[12],inactive
same,outcome,[13],inactive
same,outcome,[14],inactive
same,outcome,[15],inactive
same,outcome,[16],inactive
same,outcome,[17],inactive
